# Reference: PubChem BioAssay (NCI)
# This is part of a sample that, as a whole, favours compounds with a hit. Of some 79,000 tested, about 15% had one in any assay. A number with no mark means an inactive call. Calls of active or inactive are those of the source. Rule as the data show it: active = growth inhibition above about 70%; inactive = the rest.
# Legend:
# [1] = NCI Yeast Anticancer Drug Screen. Data for the rad52 strain (AID 147);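 also: 0% = growth of vehicle-treated control cultures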; conditions: S. cerevisiae rad52 mutant growth inhibition, hits give high values
# In short: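 Genetically altered yeast (DNA damage repair defect) treated with compound; inhibition calculated relative to vehicle.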
# [2] = NCI Yeast Anticancer Drug Screen. Data for the wt1 strain (AID 149);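 also: 0% = growth of vehicle-treated wt1 cultures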; conditions: S. cerevisiae wt1 strain (SPY 50644) growth inhibition, hits give high values
# In short: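 Readout: yeast growth inhibition, normalised to vehicle controls, in the wt1 strain exposed to test compounds.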
# [3] = NCI Yeast Anticancer Drug Screen. Data for the rad50EPP+ strain (AID 151);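 also: 0% = growth of vehicle-treated control cultures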; conditions: S. cerevisiae rad50 mutant strain, hits give high values
# In short: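 Strain rad50EPP+; compound exposure; % growth inhibition vs vehicle.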
# [4] = NCI Yeast Anticancer Drug Screen. Data for the rad50 strain (AID 155);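 also: 0% = growth of vehicle-only cultures of the same strain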; conditions: S. cerevisiae rad50 strain growth inhibition, hits give high values
# In short: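 Compounds were tested on a yeast strain with an engineered DNA damage repair alteration; the reported value is growth inhibition normalised to vehicle treatment.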
# [5] = NCI Yeast Anticancer Drug Screen. Data for the mec2-1 strain (AID 157); conditions: S. cerevisiae mec2-1 strain, hits give high values
# In short: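 Cells of the genetically defined mec2-1 yeast strain are incubated with test compound. Inhibition of growth is calculated against vehicle-treated controls.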
# [6] = NCI Yeast Anticancer Drug Screen. Data for the rad14 strain (AID 159);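 also: 0% = growth of vehicle-treated control cultures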; conditions: S. cerevisiae rad14 strain growth inhibition, hits give high values
# In short: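 Compound-treated yeast with a defined DNA-repair lesion; growth inhibition normalised to vehicle-treated cultures.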
# [7] = NCI Yeast Anticancer Drug Screen. Data for the sgs1 mgt1 strain (AID 161);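 also: 0% = growth of cultures given vehicle only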; conditions: S. cerevisiae sgs1 mgt1 strain, hits give high values
# In short: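 Genetically altered yeast, compound exposure, growth inhibition relative to vehicle.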
# [8] = NCI Yeast Anticancer Drug Screen. Data for the CLN2oe strain (AID 163);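 also: 0% = growth of vehicle-only control cultures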; conditions: S. cerevisiae CLN2oe strain, hits give high values
# In short: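 Strain altered in cell-cycle control, incubated with compound; growth compared to solvent-treated controls.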
# [9] = NCI Yeast Anticancer Drug Screen. Data for the cln2 rad14 strain (AID 165);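 also: 0% = growth equal to vehicle treated cultures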; conditions: S. cerevisiae cln2 rad14 strain, hits give high values
# In short: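 The screen exposed genetically defined yeast (cln2 rad14) to test compounds and scored growth inhibition relative to vehicle-treated controls.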
# [10] = NCI Yeast Anticancer Drug Screen. Data for the bub3 strain (AID 167); conditions: S. cerevisiae bub3 mutant strain, hits give high values
# In short: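 Growth of a checkpoint-deficient yeast mutant is measured after compound exposure. Values represent inhibition relative to vehicle.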
# [11] = NCI Yeast Anticancer Drug Screen. Data for the wt2 strain (AID 169);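 also: 0% = growth of vehicle-treated yeast cultures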; conditions: S. cerevisiae wt2 strain growth inhibition, hits give high values
# In short: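 Steps: yeast strain treated with compound; growth recorded; inhibition calculated relative to cultures given vehicle alone.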
# [12] = NCI Yeast Anticancer Drug Screen. Data for the mlh1 strain (AID 171);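 also: 0% = growth of vehicle-treated control cultures of the same strain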; conditions: S. cerevisiae mlh1 strain growth inhibition, hits give high values
# In short: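 Yeast screen: mutant strain plus compound, growth scored against vehicle control wells.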
# [13] = NCI Yeast Anticancer Drug Screen. Data for the sgs1 strain (AID 173);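 also: 0% = growth of vehicle-only control cultures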; conditions: S. cerevisiae sgs1 mutant, hits give high values
# In short: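 Inhibition of yeast growth served as the measure. The mutant strain was treated with each compound, and growth was normalised to cultures receiving vehicle alone.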
# [14] = NCI Yeast Anticancer Drug Screen. Data for the mlh1 rad18 strain (AID 175); conditions: S. cerevisiae mlh1 rad18 strain growth inhibition, hits give high values
# In short: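 Compound-treated yeast growth, normalised to vehicle controls. Strain bears defined DNA repair mutations.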
# [15] = NCI Yeast Anticancer Drug Screen. Data for the rad18 strain (AID 177); conditions: S. cerevisiae rad18 mutant growth inhibition, hits give high values
# In short: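 Inhibition values reflect reduced yeast growth compared with vehicle-treated controls, using a strain engineered with a DNA damage repair defect.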
# [16] = at 5.0 µM (retest, dose inferred, filed as 0.5)
# [17] = at 50.0 µM (retest, dose inferred, filed as 5.0)
smiles,measurement,setting,value
CCC(C(=O)O)C1=C(c2ccccc2)CCc2ccccc21 (stereo unspecified),growth inhibition,[1]; at 1.2 µM,10%
same,growth inhibition,[1]; at 3.7 µM,29%
same,growth inhibition,[1]; at 11.0 µM,97% (active)
same,growth inhibition,[1]; at 33.0 µM,99% (active)
same,growth inhibition,[1]; at 100.0 µM,98% (active)
same,growth inhibition,[2]; at 1.2 µM,4%
same,growth inhibition,[2]; at 3.7 µM,20%
same,growth inhibition,[2]; at 11.0 µM,97% (active)
same,growth inhibition,[2]; at 33.0 µM,99% (active)
same,growth inhibition,[2]; at 100.0 µM,94% (active)
same,growth inhibition,[3]; at 1.2 µM,0%
same,growth inhibition,[3]; at 3.7 µM,2%
same,growth inhibition,[3]; at 11.0 µM,7%
same,growth inhibition,[3]; at 33.0 µM,26%
same,growth inhibition,[3]; at 100.0 µM,44%
same,growth inhibition,[4]; at 1.2 µM,10%
same,growth inhibition,[4]; at 3.7 µM,30%
same,growth inhibition,[4]; [16],23%
same,growth inhibition,[4]; at 11.0 µM,97% (active)
same,growth inhibition,[4]; at 33.0 µM,99% (active)
same,growth inhibition,[4]; [17],98% (active)
same,growth inhibition,[4]; at 50.0 µM,99.5% (active)
same,growth inhibition,[4]; at 100.0 µM,91% (active)
same,growth inhibition,[5]; at 1.2 µM,9%
same,growth inhibition,[5]; at 3.7 µM,28%
same,growth inhibition,[5]; [16],11%
same,growth inhibition,[5]; at 11.0 µM,95% (active)
same,growth inhibition,[5]; at 33.0 µM,99% (active)
same,growth inhibition,[5]; [17],99% (active)
same,growth inhibition,[5]; at 50.0 µM,99.5% (active)
same,growth inhibition,[5]; at 100.0 µM,98% (active)
same,growth inhibition,[6]; at 1.2 µM,12%
same,growth inhibition,[6]; at 3.7 µM,19%
same,growth inhibition,[6]; at 11.0 µM,96% (active)
same,growth inhibition,[6]; at 33.0 µM,99% (active)
same,growth inhibition,[6]; at 100.0 µM,90% (active)
same,growth inhibition,[7]; [16],6%
same,growth inhibition,[7]; [17],99% (active)
same,growth inhibition,[7]; at 50.0 µM,99.5% (active)
same,growth inhibition,[8]; at 1.2 µM,14%
same,growth inhibition,[8]; at 3.7 µM,23%
same,growth inhibition,[8]; at 11.0 µM,96% (active)
same,growth inhibition,[8]; at 33.0 µM,99% (active)
same,growth inhibition,[8]; at 100.0 µM,92% (active)
same,growth inhibition,[9]; [16],6%
same,growth inhibition,[9]; [17],98% (active)
same,growth inhibition,[9]; at 50.0 µM,98.8% (active)
same,growth inhibition,[10]; at 1.2 µM,6%
same,growth inhibition,[10]; at 3.7 µM,13%
same,growth inhibition,[10]; [16],-2%
same,growth inhibition,[10]; at 11.0 µM,93% (active)
same,growth inhibition,[10]; at 33.0 µM,99% (active)
same,growth inhibition,[10]; [17],97% (active)
same,growth inhibition,[10]; at 50.0 µM,99% (active)
same,growth inhibition,[10]; at 100.0 µM,94% (active)
same,growth inhibition,[11]; at 1.2 µM,6%
same,growth inhibition,[11]; at 3.7 µM,14%
same,growth inhibition,[11]; at 11.0 µM,96% (active)
same,growth inhibition,[11]; at 33.0 µM,98% (active)
same,growth inhibition,[11]; at 100.0 µM,99% (active)
same,growth inhibition,[12]; at 1.2 µM,9%
same,growth inhibition,[12]; at 3.7 µM,20%
same,growth inhibition,[12]; at 11.0 µM,96% (active)
same,growth inhibition,[12]; at 33.0 µM,99% (active)
same,growth inhibition,[12]; at 100.0 µM,93% (active)
same,growth inhibition,[13]; at 1.2 µM,7%
same,growth inhibition,[13]; at 3.7 µM,24%
same,growth inhibition,[13]; at 11.0 µM,97% (active)
same,growth inhibition,[13]; at 33.0 µM,99% (active)
same,growth inhibition,[13]; at 100.0 µM,99% (active)
same,growth inhibition,[14]; [16],52%
same,growth inhibition,[14]; [17],99% (active)
same,growth inhibition,[14]; at 50.0 µM,99.5% (active)
same,growth inhibition,[15]; at 1.2 µM,8%
same,growth inhibition,[15]; at 3.7 µM,27%
same,growth inhibition,[15]; at 11.0 µM,97% (active)
same,growth inhibition,[15]; at 33.0 µM,99% (active)
same,growth inhibition,[15]; at 100.0 µM,82% (active)
c1ccc(-c2nc3cccnc3s2)cc1,growth inhibition,[1]; at 1.2 µM,1%
same,growth inhibition,[1]; at 3.7 µM,1%
same,growth inhibition,[1]; at 11.0 µM,6%
same,growth inhibition,[1]; at 33.0 µM,14%
same,growth inhibition,[1]; at 100.0 µM,16%
same,growth inhibition,[2]; at 1.2 µM,-2%
same,growth inhibition,[2]; at 3.7 µM,-4%
same,growth inhibition,[2]; at 11.0 µM,-2%
same,growth inhibition,[2]; at 33.0 µM,-2%
same,growth inhibition,[2]; at 100.0 µM,0%
same,growth inhibition,[3]; at 1.2 µM,3%
same,growth inhibition,[3]; at 3.7 µM,7%
same,growth inhibition,[3]; at 11.0 µM,8%
same,growth inhibition,[3]; at 33.0 µM,19%
same,growth inhibition,[3]; at 100.0 µM,24%
same,growth inhibition,[4]; at 1.2 µM,2%
same,growth inhibition,[4]; at 3.7 µM,9%
same,growth inhibition,[4]; [16],5%
same,growth inhibition,[4]; at 11.0 µM,5%
same,growth inhibition,[4]; at 33.0 µM,9%
same,growth inhibition,[4]; [17],56%
same,growth inhibition,[4]; at 50.0 µM,73.5% (active)
same,growth inhibition,[4]; at 100.0 µM,33%
same,growth inhibition,[5]; at 1.2 µM,-2%
same,growth inhibition,[5]; at 3.7 µM,-1%
same,growth inhibition,[5]; [16],5%
same,growth inhibition,[5]; at 11.0 µM,-3%
same,growth inhibition,[5]; at 33.0 µM,-12%
same,growth inhibition,[5]; [17],20%
same,growth inhibition,[5]; at 50.0 µM,9.5%
same,growth inhibition,[5]; at 100.0 µM,20%
same,growth inhibition,[6]; at 1.2 µM,-3%
same,growth inhibition,[6]; at 3.7 µM,0%
same,growth inhibition,[6]; at 11.0 µM,-2%
same,growth inhibition,[6]; at 33.0 µM,1%
same,growth inhibition,[6]; at 100.0 µM,5%
same,growth inhibition,[7]; [16],-5%
same,growth inhibition,[7]; [17],18%
same,growth inhibition,[7]; at 50.0 µM,13.6%
same,growth inhibition,[8]; at 1.2 µM,0%
same,growth inhibition,[8]; at 3.7 µM,-1%
same,growth inhibition,[8]; at 11.0 µM,0%
same,growth inhibition,[8]; at 33.0 µM,-5%
same,growth inhibition,[8]; at 100.0 µM,3%
same,growth inhibition,[9]; [16],-25%
same,growth inhibition,[9]; [17],-19%
same,growth inhibition,[9]; at 50.0 µM,5.55%
same,growth inhibition,[10]; at 1.2 µM,-4%
same,growth inhibition,[10]; at 3.7 µM,0%
same,growth inhibition,[10]; [16],25%
same,growth inhibition,[10]; at 11.0 µM,10%
same,growth inhibition,[10]; at 33.0 µM,10%
same,growth inhibition,[10]; [17],43%
same,growth inhibition,[10]; at 50.0 µM,-2.7%
same,growth inhibition,[10]; at 100.0 µM,14%
same,growth inhibition,[11]; at 1.2 µM,-2%
same,growth inhibition,[11]; at 3.7 µM,-3%
same,growth inhibition,[11]; at 11.0 µM,-3%
same,growth inhibition,[11]; at 33.0 µM,-5%
same,growth inhibition,[11]; at 100.0 µM,0%
same,growth inhibition,[12]; at 1.2 µM,2%
same,growth inhibition,[12]; at 3.7 µM,13%
same,growth inhibition,[12]; at 11.0 µM,2%
same,growth inhibition,[12]; at 33.0 µM,-2%
same,growth inhibition,[12]; at 100.0 µM,15%
same,growth inhibition,[14]; [16],-8%
same,growth inhibition,[14]; [17],1%
same,growth inhibition,[14]; at 50.0 µM,-4.1%
same,growth inhibition,[15]; at 1.2 µM,3%
same,growth inhibition,[15]; at 3.7 µM,2%
same,growth inhibition,[15]; at 11.0 µM,-1%
same,growth inhibition,[15]; at 33.0 µM,-6%
same,growth inhibition,[15]; at 100.0 µM,-15%
